Test results: PubChem BioAssay AID2717 (Broad Institute, 2010)
Screen size: about 300,000 compounds; about 3,200 (1.1%) were called active. Only a selection was taken, and actives are over-represented in it overall. Values without a mark were called inactive. Rule as the data show it: active = inhibition above about 75%; inconclusive = no clear call, values can overlap the other calls; inactive = below that; tested in HMLE shEcad cells.

test: cancer stem cell viability inhibitors, primary screen, luminescence (AID 2717); settings: cancer stem cell-like cells viability, at 7.5 µM, hits give high values

| SMILES | inhibition |
| --- | --- |
| CCC(C)(C)c1ccc(Oc2ccc(NC(=O)COC(=O)C3=COCCO3)cc2)cc1 | 103% (active) |
| CCc1c(C)sc(NC(=O)/C=C/c2ccc3c(c2)OCO3)c1C(=O)OC | 96.5% (active) |
| CC(C)Cn1c(N)c(C(=O)NCc2cccs2)c2nc3ccccc3nc21 | 116% (active) |
| Oc1ccc(CN2CCN(c3ncccn3)CC2)cc1 | -8.35% |
| CC(CNC(=O)Cn1cnc2c(OCc3ccccc3)ncnc21)c1ccccc1 (stereo not drawn) | -8.55% |
| CCSc1ncc(Cl)c(C(=O)Nc2cc(C)ccc2C)n1 | -7.15% |
| Cc1cc(C)cc(NS(=O)(=O)c2ccc(F)cc2)c1 | -6.47% |
| CCOC(=O)c1c(-c2ccccc2)oc2ccc(OCC(N)=O)cc12 | -4.93% |
| NC(=O)CC(NC(=O)Cc1cccc2ccccc12)c1ccc(NCc2cc(F)ccc2F)c([N+](=O)[O-])c1 (stereo not drawn) | 4.74% |
| CC(=O)c1ccc(OCCN2CCOCC2)cc1 | -15.6% |
| COc1ccccc1OCc1nc2ccccc2s1 | 5.53% |
| Nc1nonc1-n1nnc(C(=O)N/N=C/c2ccccc2O)c1CN1CCCC1 | 62% |
| CCCCN(CCCC)CCC(O)c1cc2c(Cl)cc(Cl)cc2c2cc(C(F)(F)F)ccc12 (stereo not drawn) | 95.2% (active) |
| COc1ccc2[nH]c(=S)cc(C)c2c1 | -16.3% |
| CC(=O)c1c(OCC(=O)N(C)C2CCCCC2)ccc2c(C)cc(=O)oc12 | -10.2% |
| O=C(CN1C(=O)c2ccccc2C1=O)NCc1ccc(C(=O)O)cc1 | 12.4% |
| Cc1ccc(C)c(S(=O)(=O)N2CCN(c3ncnc4sccc34)CC2)c1 | 101% (active) |
| Cc1cccc(N2CCN(C(=O)c3cccc(N4C(=O)C5C6C=CC(C6)C5C4=O)c3)CC2)c1C (stereo not drawn) | 26.5% |
| CN(C)c1nc(Nc2ccc(Cl)c(Cl)c2)nc(N(C)C)n1 | -14.7% |
| Cc1cccc(OCC(=O)NCC(=O)N/N=C/c2ccc(N(C)C)cc2)c1 | 4.13% |
| COc1ccc2c(c1)[C@H]1[C@H](CO2)[C@H](c2ccccc2)[C@]2(C)C(=O)Nc3cc(F)c(F)cc3C(=O)N12 | 21.6% |
| CC(=O)Nc1ccc(C(=O)/C=C/c2ccc[nH]2)cc1 | -8.94% |
| Cc1ccc(/C=N/NC(=O)COc2ccccc2-c2ccccc2)cc1 | 114% (active) |
| CC1(C)Cc2ccccc2-c2[nH]c(=S)[nH]c(=O)c21 | 0.325% |

| SMILES | inhibition |
| --- | --- |
| CC(=O)Nc1ccc(S(=O)(=O)Nc2ccc(N3CCCCC3)cc2)cc1 | 21.5% |
| CCC(=O)NC(Nc1nc2ccc(C)cc2s1)(C(=O)OC)C(F)(F)F (stereo not drawn) | 6% |
| Cc1cc(C)c[n+](-c2nc3ccccc3nc2[N-]S(=O)(=O)c2cccs2)c1 | -12.3% |
| COc1ccc(-n2cnnc2SCC(=O)Nc2cccc([N+](=O)[O-])c2)cc1 | -0.247% |
| C[C@@H](CN1CCC[C@H]1CN1C(N)=NC[C@@H]1Cc1ccccc1)N1C[C@@H](Cc2ccccc2)N(CCCC2CCCC2)C1=N | 1.15% |
| O=C(NCCN1CCOCC1)c1ccc(/C=C2\Sc3ccccc3N(Cc3ccc(F)cc3)C2=O)cc1 | 33.7% |
| O=C(NCc1ccc2c(c1)OCO2)c1cc([N+](=O)[O-])ccc1N1CCOCC1 | 46.4% |
| COc1cccc(NC(=O)COc2cccnc2[N+](=O)[O-])c1 | -14.1% |
| COc1cc(S(=O)(=O)N2CCN(C(=O)C3CC3)CC2)ccc1NC(C)=O | 1.76% |
| CC(C)(C)OC(=O)C[C@@H]1C/C=C\C[C@@H](CC(=O)N[C@H](CO)Cc2ccccc2)C(=O)NC[C@@H](c2ccccc2)OC1=O | 0.463% |
| CCCN1CCN(C(=O)CCCNC(=O)c2ccc(Cl)cc2)CC1 | -11.6% |
| O=C(/C=C(O)/C=C/c1ccc(O)cc1)/C=C/c1ccc(O)cc1 | 44.3% |
| Cc1csc(NC(=S)Nc2cccc(Cl)c2)n1 | 78.6% (active) |
| COc1ccc(/C=C/C(=O)Nc2cccnc2)cc1OC | 4.4% |
| O=C(Nc1ccccc1)/C(=C/c1ccc([N+](=O)[O-])cc1)NC(=O)c1ccccc1 | -13% |
| CC(C)c1ccc(Cc2nnc(NCCCO)[nH]c2=O)cc1 | 13.6% |
| COc1ccc2c(CC(=O)NNC(=O)c3ccccc3F)coc2c1 | -7.08% |
| Cc1ccc(NNC(=O)c2cccs2)cc1Cl | 90.5% (active) |
| O=C(CS(=O)(=O)c1cn(Cc2cccc(F)c2)c2ccccc12)N1CCCCC1 | -3.16% |
| COc1ccccc1N1CCN(C(=O)CSc2nnc(-c3ccoc3C)o2)CC1 | -0.373% |
| CC[C@@H]1Cc2cc(O)ccc2C2=C1c1ccc(O)cc1C[C@H]2CC | 102% (active) |
| O=C(/C=C/c1ccccc1[N+](=O)[O-])OCC(=O)N1CCCC1 | -16.9% |
| CC(OC(=O)c1c(F)cccc1F)C(=O)NCCC1=CCCCC1 (stereo not drawn) | -17.6% |
| S=c1[nH]nc(-c2cc(-c3ccccc3)n[nH]2)n1/N=C/c1c2ccccc2cc2ccccc12 | 48% |

| SMILES | inhibition |
| --- | --- |
| COc1ccc(CCNc2nc3ccc(C)cc3n3cnnc23)cc1OC | -23.4% |
| CC(C)(C)C(=O)NC(NC(=S)Nc1ccc(S(N)(=O)=O)cc1)C(Cl)(Cl)Cl (stereo not drawn) | -4.65% |
| CCCc1cc(=O)[nH]c(SCC(=O)Nc2ccc(S(=O)(=O)N3CCCC3)cc2)n1 | 15.6% |
| COc1ccc(CCNc2nc(C)cc(C)n2)cc1OC | -36.8% |
| Cc1ccc2nc(-c3cccnc3)c(NC3CCCC3)n2c1 | -4.39% |
| COc1ccc(C2(C)ON(c3ccccc3C(F)(F)F)C2=O)cc1 (stereo not drawn) | 6.61% |
| Cc1c(CC(=O)NCCCCCC(=O)O)c(=O)oc2cc3occ(-c4ccccc4)c3cc12 | -4.15% |
| C=C(C)COc1ccc(-c2n[nH]c(C)c2-c2ccccc2OC)c(O)c1 | 102% (active) |
| CC1=NN(c2ccc(Cl)c(C(=O)O)c2)C(=O)/C1=C/c1ccc(-c2ccccc2[N+](=O)[O-])o1 | 12.7% |
| COc1cc(SC#N)ccc1N=Cc1c(C)[nH]n(-c2ccc(C)cc2)c1=O | 84.4% (active) |
| O=C(Nc1ncc([N+](=O)[O-])s1)C1COc2ccccc2O1 (stereo not drawn) | 54.2% |
| COc1cc(/C=N/O)cc(Br)c1OS(=O)(=O)c1ccc(C)cc1 | -11.5% |
| COc1ccc(-c2oc(/N=C/N3CCCC3)c(C#N)c2-c2ccc(OC)cc2)cc1 | -4.12% |
| N#Cc1c(-c2ccccc2)nc(SCc2ccc([N+](=O)[O-])cc2)[nH]c1=O | 3.97% |
| O=C(OCC(=O)N1CCc2ccccc21)c1ccc([N+](=O)[O-])cc1 | 8.88% |
| NS(=O)(=O)c1cccc(NC(=O)COC(=O)c2cc([N+](=O)[O-])ccc2N2CCCC2)c1 | 8.24% |
| O=C(CCCO)N/N=C/c1cc(Br)ccc1O | -5.24% |
| COc1ccc(-c2sc3ccc(OC)cc3c2C#Cc2ccccn2)cc1 | 111% (active) |
| COc1ccc(S(=O)(=O)N2CCOCC2)cc1NC(=O)CSc1nnc(NC2CC2)s1 | -7.56% |
| CCN(CC)CC(=O)c1c[nH]c2ccc(OC)cc12 | 3.22% |
| O=S(=O)([N-]c1nc2ccccc2nc1-[n+]1ccc(Cc2ccccc2)cc1)c1ccc(Br)s1 | 98.5% (active) |
| N#CCSc1nc2ccc(N3CCOCC3)cc2c(=O)n1CCc1ccccc1 | 77.9% (active) |
| COc1cc(OC)cc(-c2nnc(N(C)C(=O)c3ccncc3)s2)c1 | -13.2% |
| CC/C(=N\NC(=S)NC(C)C)c1ccc(OC(F)F)cc1 | 2.7% |

| SMILES | inhibition |
| --- | --- |
| Cc1ccc(NC(=O)c2cccc(S(=O)(=O)N3CCCc4ccccc43)c2)nc1 | 0.233% |
| O=C(COC(=O)c1cccs1)Nc1ccccc1Cl | -12.7% |
| CC(=O)c1ccc(NC(=O)CSc2nc3ccccc3c(=O)n2CCCN2CCOCC2)cc1 | -2.25% |
| COc1cccc(/C=N/Nc2ncc(C(F)(F)F)cc2Cl)c1O | 102% (active) |
| COc1ccc(N2CCN(C(CNS(=O)(=O)c3ccc(C)cc3)c3ccccc3)CC2)cc1 (stereo not drawn) | 20.2% |
| Cc1cccc(OCC(=O)OCC(=O)Nc2ccc(Cl)cn2)c1 | 0.766% |
| CCOC(=O)c1cnc(-n2nc(C)cc2C)nc1Nc1cccc(C(C)=O)c1 | -9.8% |
| O=C(Oc1ccc(Br)cc1)c1cccnc1 | 4.5% |
| CCN1CCN(CCNC(=O)c2ccc(/C=C3/Sc4ccccc4N(Cc4cccc(C)c4)C3=O)cc2)CC1 | 102% (active) |
| O=C1COc2ccc(C(=O)COC(=O)c3ccccc3Cl)cc2N1 | -17.8% |
| COc1ccc(S(=O)(=O)N2CCCCCC2)cc1NC(=O)Cc1ccc(OC)c(OC)c1 | -7.41% |
| NC(=O)CC(NC(=O)Cc1ccc(Br)cc1)c1ccc(NC2CC3CCC2C3)c([N+](=O)[O-])c1 (stereo not drawn) | 85% (active) |
| CC1CC(=NNC(=O)C2COc3ccccc3O2)CC(C)(C)C1 (stereo not drawn) | -9.31% |
| Cc1ccc(C(=O)/C=C/Nc2ccc(S(=O)(=O)Nc3onc(C)c3C)cc2)cc1 | 6.82% |
| CN(C(=O)COC(=O)CCCc1c[nH]c2ccccc12)c1c(N)n(Cc2ccccc2)c(=O)[nH]c1=O | -11.7% |
| O=C(Nc1cc(S(=O)(=O)N2CCCCC2)ccc1Cl)C1COc2ccccc2O1 (stereo not drawn) | -13.5% |
| Cc1ccc(CCC(=O)Nc2ncc(Cc3cc(Cl)ccc3Cl)s2)o1 | 86.2% (active) |
| CCN(C[C@H]1N[C@@](CC)(C(=O)OC)[C@H]2C(=O)N(Cc3ccccc3)C(=O)[C@@H]12)S(=O)(=O)c1ccc(C(F)(F)F)cc1 | 44.8% |
| Cc1csc(=O)n1CC(=O)Nc1ccc(S(C)(=O)=O)cc1 | -16.8% |
| COc1cc(OC)cc(-c2c(-c3cccs3)c3cc(-c4ccc(OC)nc4)ccc3n2C)c1 | 30.1% |
| CC(=O)[C@@]12O[C@@H]1C[C@H]1[C@@H]3CC[C@H]4C[C@@H](O)CC[C@]4(C)[C@H]3CC[C@@]12C | -0.101% |
